26 molecules from PubChem BioAssay (NCATS) can be followed below.

Test [1] is described as follows: qHTS drug screen for cell cycle checkpoint inhibitors in PARPi-resistant BRCA-mutant ovarian cancer cell lines. (AID 1963452). The settings on record: PEO1/OlaR viability, CellTiter-Glo luminescence, 96 h; for Z-AUC: stronger effect = lower value. The procedure, abridged: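 PEO1, PEO4 and PEO1/OlaR ovarian cancer cells, 600 per well, exposed 96 h at 37C to a dilution series. Viability read by CellTiter-Glo luminescence, normalized to DMSO and empty wells; activity summarized as Z-AUC.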
Background: Quantitative high-throughput screening tests each substance at several concentrations.

A short description of test [2]: qHTS profiling for inhibitors of Plasmodium falciparum proliferation (AID 504749; active means well fitted inhibition curve with a large enough effect;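 on activity, negative = inhibition: 0% = DMSO vehicle and full inhibition = artemisinin control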; on all read-outs here: nearly all actives have a fitted effect of over 60% in size). The conditions noted are these: P. falciparum in erythrocytes, SYBR Green DNA, 72 h; for activity, negative = inhibition: at 28.7 µM (top of the series). The procedure, abridged:
(§1)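 Infected RBCs, 0.3% parasitemia/2.5% Hct final; cpd 72 h, 37 C, 5% CO2; lysis buffer with saponin/triton/SYBR Green I, o/n RT dark; FI 485/535; norm. to artemisinin (0.29 uM) and DMSO.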

The subject of test [3] is 3D7. Described as above. The conditions noted are these: P. falciparum in erythrocytes, SYBR Green DNA, 72 h; series mostly up to 28.7 µM. The procedure, abridged:
as §1

Test [4] has as its system 7G8. The description is as above. The conditions noted are these: P. falciparum in erythrocytes, SYBR Green DNA, 72 h; series mostly up to 28.7 µM. The procedure, abridged: as §1
The test system of test [5] is AA1029. The test is described as above. The conditions noted are these: P. falciparum in erythrocytes, SYBR Green DNA, 72 h; series mostly up to 28.7 µM. The procedure, abridged:
as §1

The mark [6] stands for this setting: measured here: PEO1 parental Z-AUC.

Molecules are shown by their SMILES. Several values for one entry are separate records, joined by “and”; a condition that tells them apart may be missing. Identical values can stand only once. Inconclusive results are not listed. Activity calls are given as the source filed them. Unless noted, the call rests on the fitted dose curve.
Potency means the concentration at half of the fitted maximal effect.

Turning to `C=Cc1cc(O)cc2nc(-c3ccc(O)c(F)c3)oc12`, the Z-AUC is 0.0399 (inactive) in test [1], 0.836 in test [1] (setting [6]) and 0.548 in test [1] (measured here: PEO4 Z-AUC).
The like results for `O=C(c1ccc(NS(=O)(=O)c2cccc3cccnc23)cc1)N1CCN(CC2CC2)CC1` were, in that order, -0.157 (inactive), -0.299 and -0.11.
On to `Cc1nnc(C(C)C)n1C1CC2CCC(C1)N2CC[C@H](NC(=O)C1CCC(F)(F)CC1)c1ccccc1` (stereo partly specified), for which the Z-AUC is 1.09 (inactive) and 0.404 (inactive) in test [1]; 1.65 and 0.521 in test [1] (setting [6]); 1.24 and 0.375 in test [1] (measured here: PEO4 Z-AUC).
As to `CCCCN(CCCC)C(=O)CN1C[C@H](c2ccc3c(c2)OCO3)[C@@H](C(=O)O)[C@@H]1c1ccc(OC)cc1`, the Z-AUC in test [1] was 0.882 (inactive); in test [1] (setting [6]), 0.661; in test [1] (measured here: PEO4 Z-AUC) it was 0.129.
`CON(C)C(=O)N1N=C(c2cc(F)ccc2F)S[C@@]1(CCCN)c1ccccc1`: in test [1], the Potency is 0.0087 µM (active). The Z-AUC is -2.66 in test [1] (setting [6]) and -2.54 in test [1] (measured here: PEO4 Z-AUC).
`CNc1nc(Nc2cnn([C@H]3CCN(C4COC4)C[C@@H]3F)c2Cl)ncc1C(F)(F)F`: the Z-AUC in test [1] was -0.479 (inactive); in test [1] (setting [6]), -0.0727; in test [1] (measured here: PEO4 Z-AUC) it was 0.0395.
For `C[C@H](CCC(=O)O)[C@H]1CC[C@H]2[C@@H]3[C@H](O)C[C@@H]4C[C@H](O)CC[C@]4(C)[C@H]3CC[C@]12C`, in that order: 1.79 (inactive), 0.809 and 0.917.
For `O=C(Nc1cccnn1)N1CCC(=Cc2cccc(Oc3ccc(C(F)(F)F)cn3)c2)CC1`, in that order: -0.753 (inactive), -0.539 and -0.803.
Take `CO[C@@H]1COCC[C@@H]1N[C@@H]1CC[C@@](C(=O)N2CCc3ncc(C(F)(F)F)cc3C2)(C(C)C)C1`: the Z-AUC was 0.278 (inactive) in test [1], 1.21 in test [1] (setting [6]) and 1.12 in test [1] (measured here: PEO4 Z-AUC).
With `O=C(O)c1cc(=O)c2c3nc4ccccc4oc-3cc(=O)c2[nH]1`, the figures for the activity, negative = inhibition in test [2] (parasite line A) and in test [2] (parasite line B) were -19% (inactive) and -11.6% (inactive), respectively. The Potency was 14.1 µM (active) in test [3] and 1.26 µM (active) in test [4]. In addition, in test [5], the Potency entry was “inactive”.
For the molecule `COc1cc2c(cc1O)CCN[C@]21CS[C@@H]2c3c(OC(C)=O)c(C)c4c(c3[C@H](COC1=O)N1[C@@H]2[C@H]2c3c(cc(C)c(OC)c3O)C[C@@H]([C@@H]1O)N2C)OCO4`, in test [1], the Potency is 0.0399 µM (active). In addition, the Z-AUC in test [1] (setting [6]) is -2.17; in test [1] (measured here: PEO4 Z-AUC) it was -1.65.
`NS(=O)(=O)NCCNc1nonc1C(=Nc1ccc(F)c(Br)c1)NO`: the results for the Z-AUC in test [1], in test [1] (setting [6]) and in test [1] (measured here: PEO4 Z-AUC) were 1.03 (inactive), 0.698 and 1.08, respectively.
For `O=c1ccn([C@@H]2O[C@H](CO)[C@@H](O)[C@H]2O)c(=O)[nH]1`, in that order: 1.3 (inactive), 1.05 and 0.867.
For `CC(C)(O)CNc1nc(Nc2ccnc(C(F)(F)F)c2)nc(-c2cccc(C(F)(F)F)n2)n1`, in that order: 0.352 (inactive), 0.62 and 0.79.
The like results for `CCNC(=O)CCC/C=C\C[C@@H]1[C@@H](/C=C/C(O)CCc2ccccc2)[C@@H](O)C[C@@H]1O` (stereo partly specified) were, in that order, 1.72 (inactive), 1.41 and 1.49.
As for `CCCOc1ccn2c(C(C)=O)cc(-c3ccccc3S(C)(=O)=O)c2c1`, the figures for the Z-AUC in test [1], in test [1] (setting [6]) and in test [1] (measured here: PEO4 Z-AUC) were 2.02 (inactive), 1.76 and 1.78, respectively.
In the case of `O=C(NC[C@H](O)CN1CCc2ccccc2C1)c1cc(NC2COC2)ncn1`, the results for the Z-AUC in test [1], in test [1] (setting [6]) and in test [1] (measured here: PEO4 Z-AUC) were 0.421 (inactive), 0.62 and 0.347, respectively.
With `Clc1cc(Cl)c(OCC#CI)cc1Cl`, the Potency in test [2] (parasite line A) is 11.2 µM (active); in test [2] (parasite line B), 11.2 µM (active); in test [3], 11.2 µM (active); in test [4] it was 11.2 µM (active); in test [5] it was 12.6 µM (active).
`CC(Cc1ccc(O)c(O)c1)C(C)Cc1ccc(O)c(O)c1` (stereo unspecified): the activity, negative = inhibition was 6.89% (inactive) in test [2] (parasite line A) and -26.4% (inactive) in test [2] (parasite line B). The Potency result in test [3] and in test [5] was “inactive” throughout. For the same molecule, the Potency in test [4] is 8.91 µM (active).
On to `COc1cc2c(Nc3ccc(Cl)c(Cl)c3F)ncnc2cc1OCC1C[C@@H]2CN(C)C[C@@H]2C1` (stereo partly specified), for which the figures for the Z-AUC in test [1], in test [1] (setting [6]) and in test [1] (measured here: PEO4 Z-AUC) were -0.294 (inactive), -0.529 and -0.609, respectively.
As for `CN1C(=O)CN2CCc3ccccc3C2c2cc(Cl)ccc21` (stereo unspecified), the activity, negative = inhibition in test [2] (parasite line A) is -10.8% (inactive); in test [2] (parasite line B), -17.4% (inactive). In addition, the Potency result in test [3] and in test [5] was “inactive” throughout. Besides, the Potency in test [4] is 12.6 µM (active).
`NCc1ccc(OCCCc2sc(-c3ccc4c(c3)/C(=N/Nc3nc5ccccc5s3)CCC4)nc2C(=O)O)cc1`: the figures for the Z-AUC in test [1], in test [1] (setting [6]) and in test [1] (measured here: PEO4 Z-AUC) were 1.02 (inactive), 1.09 and 0.501, respectively.
For `O=C(NCC(=O)N1CC[C@H](NC2CCC(O)(c3ccc(-c4ncccn4)cn3)CC2)C1)c1cccc(C(F)(F)F)c1` (stereo partly specified), in that order: -0.56 (inactive), -0.577 and -0.816.
For the molecule `CC(C)N(C[C@H]1O[C@@H](n2cnc3c(N)ncnc32)[C@H](O)[C@@H]1O)C1CC(CCc2nc3ccc(C(C)(C)C)cc3[nH]2)C1` (stereo partly specified), the Z-AUC in test [1] is 1.59 (inactive); in test [1] (setting [6]) it was 1.75; in test [1] (measured here: PEO4 Z-AUC) it was 1.7.
The like results for `CCOC(=O)[C@H]1O[C@@H]1C(=O)N[C@@H](CC(C)C)C(=O)NCCC(C)C` were, in that order, -0.23 (inactive), 0.731 and 0.891.
For `Cc1ccc(C(=O)Nc2ccc(Oc3cc4cnn(C)c4cc3-c3cn[nH]c3)c(F)c2)c(=O)n1-c1ccc(F)cc1`, in that order: -0.0237 (inactive), 0.144 and -0.211.
